Screening data as filed in PubChem.
Rab9 promoter act: qHTS Assay for Rab9 Promoter Activators; Huh7 Rab9 promoter-luciferase reporter, luminescence, 24 h; Potency, µM (titrated, usually from 9.22 µM), for the others: at the top dose activation, negative = inhibition, most hits filed as activators; hit rate 2.8% among 320,000; note: % of control where 0% means no effect; nearly all actives have a fitted effect of over 60% in size
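Cells were plated at 1500 per well in reduced-serum medium with 10% FBS and left 2 h. Compound in DMSO was then added for 24 h at 37 °C. Reporter signal was read by luminescence after 10 min with luciferase detection reagent.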
Luc counter: Counterscreen for Luciferase (Kinase-Glo TM) Inhibition; Luciferin 4-monooxygenase (Photuris pensylvanica), Q27757; Potency, µM (highest dose often 38.3 µM), for inactives: at the highest dose activity change, negative = inhibition, most hits filed as inhibitors; Kinase-Glo luciferase, ATP luminescence, 8 min; AID 1379, 2008; hit rate 0.28% among 200,000; note: % is set by controls: 0 for no effect and ±100 for the full control effect; nearly all actives have a fitted effect of over 60% in size
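Compound is pinned into ATP-containing buffer (10 uM ATP, imidazole pH 7.2, 7 mM MgCl2). Kinase-Glo luciferase reagent is then added. Light output is recorded following an 8-min room-temperature incubation.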
SMN2 splice up: qHTS Assay for Enhancers of SMN2 Splice Variant Expression | HEK293 SMN2-luciferase splicing reporter, luminescence, 30-36 h | Potency, µM (top dose mostly 46.1 µM), inactives show at the top dose activity change, positive = activation, actives largely listed as activators | hit rate 2.8% among 210,000 | AID 1458, 2008; note: % of control where 0% means no effect; nearly all actives have a fitted effect of over 55% in size
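HEK293 cells carry an SMN2 […]–luciferase reporter in which exon 7 inclusion puts luciferase in frame. Cells were plated 10-12 h before compound addition, then incubated 30-36 h at 37C. ONE-Glo luminescence was read; sodium butyrate at 4.5 mM final served as control.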
ELG1 genotoxic: qHTS screen for small molecules that induce genotoxicity in human embryonic kidney (HEK293T) cells expressing luciferase-tagged ELG1; HEK293T ELG1-luciferase reporter, luminescence, 16 h; Potency, µM (series often up to 46 µM), for inactives: at the highest dose activity change, positive = activation, hits mostly activators; hit rate 1.3% among 330,000; AID 504466, 2011; note: % of control where 0% means no effect; nearly all actives have a fitted effect of over 60% in size
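ELG1-luciferase HEK293T cells, 2,000/well; compound pinned in; 16 hr, 37 °C, 5% CO2; ONE-Glo, 30 min RT; luminescence on CCD imager.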
NPC1 promoter act: qHTS Assay for NPC1 Promoter Activators. hit rate 2.4% among 320,000. Huh7 NPC1 promoter luciferase reporter, 24 h. Potency, µM (top dose mostly 9.22 µM), without a hit: top-dose activation, hits mostly activators; note: % of control where 0% means no effect; nearly all actives have a fitted effect of over 60% in size
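Quantitative HTS used a cell-based reporter: Huh7 cells stably bearing the NPC1 promoter upstream of luciferase were treated with compounds for 24 h, and promoter activation was read as luminescence.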
FLuc modulator: qHTS profiling assay for firefly luciferase inhibitor/activator using purifed enzyme and Km concentrations of substrates (counterscreen for miR-21 project). Luciferin 4-monooxygenase (Photinus pyralis), P08659. purified FLuc, Km substrates, luminescence inhibition. Potency, µM (top dose mostly 57.5 µM), inactives show at the highest dose activity change, negative = inhibition, most hits filed as inhibitors. hit rate 6.9% among 360,000. AID 588342, 2011;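 note: plate controls were vehicle for no effect and reference inhibitor for full effect; nearly all actives have a fitted effect of over 55% in size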
Target sequence (P08659 whole entry, looked up): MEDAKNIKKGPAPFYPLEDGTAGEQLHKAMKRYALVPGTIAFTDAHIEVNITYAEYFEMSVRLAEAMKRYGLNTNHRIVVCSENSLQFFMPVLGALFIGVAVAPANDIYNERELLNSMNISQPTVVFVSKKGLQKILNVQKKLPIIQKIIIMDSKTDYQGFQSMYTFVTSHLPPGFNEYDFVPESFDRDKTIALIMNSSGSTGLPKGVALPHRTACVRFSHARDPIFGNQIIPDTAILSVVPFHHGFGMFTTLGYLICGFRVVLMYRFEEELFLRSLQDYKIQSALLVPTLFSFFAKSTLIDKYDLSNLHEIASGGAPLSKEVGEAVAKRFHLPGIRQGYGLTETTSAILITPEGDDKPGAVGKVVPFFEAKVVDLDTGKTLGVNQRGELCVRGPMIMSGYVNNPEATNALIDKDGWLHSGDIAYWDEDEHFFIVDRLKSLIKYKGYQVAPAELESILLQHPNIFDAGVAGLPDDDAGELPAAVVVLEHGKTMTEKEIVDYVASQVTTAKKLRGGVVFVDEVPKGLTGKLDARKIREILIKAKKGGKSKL
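Biochemical qHTS of compounds, final roughly 60 µM downward over six points, against 10 nM purified firefly luciferase using Km concentrations of substrates (10 uM D-luciferin, 10 uM ATP) in Tris acetate pH 7.5 buffer; luminescence output.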
* = called active by the depositor; ? = inconclusive; . = no result given; [ ] = dose if it differs, or a comment. In the library only some 7.5% were active in any assay of this set; here they are far more common. Calls come from the whole dose curve; as a rule, active = well fitted curve in the direction sought with a large enough effect; inconclusive = small, poorly fitted or top-dose-only effect, or another doubt; inactive = no such curve, though single readings can be large; an effect the other way counts as inactive or inconclusive. Potency is the fitted concentration of half-maximal effect.

SMILES	Rab9 promoter act	Luc counter	SMN2 splice up	ELG1 genotoxic	NPC1 promoter act	FLuc modulator
COc1ccc(/C=C/C(=O)NC(=S)NNC(=O)Cc2cccs2)cc1	24.3%	-0.4%	12.6µM*	?	12.5%	-12.5%
O=C(CCOc1ccccc1)Nc1ccccc1[N+](=O)[O-]	14.8%	0.5%	18.9%	12.7%	11.8%	-10.8%
CC(C)c1ccc(/C=N/N2CCCCC2)cc1	3.16µM*	-10.5%	?	?	21.1%	1.51µM*
COCCNC(=O)C(c1cccnc1)N(Cc1ccccc1)C(=O)Cn1nnc2ccccc21 (stereo not given)	?	3.7%	26.2%	?	17.8%	?
CS(=O)(=O)N(CC(=O)Nc1ccc2c(c1)OCO2)c1ccccc1	0.3%	-2.9%	-7.0%	8.5%	0.8%	2.8%
Cc1nn(-c2ccc(S(=O)(=O)O)cc2)c(O)c1N=Nc1ccc(-c2ccc(N=Nc3ccc4c(S(=O)(=O)O)cc(S(=O)(=O)O)c(N)c4c3O)c(O)c2)cc1O.[Cu].[Cu]	.	-24.8%[7.66 µM]	-4.2%[9.22 µM]	.	.	.
Cc1ccc(NC(=O)Cn2c(=O)n(CCc3ccccc3)c(=O)c3c4c(sc32)CCCC4)cc1C	.	.	-3.4%	.	.	1.8%
CCNC(=O)CCCOc1ccc(Cl)cc1Cl	5.7%	-1.0%	4.0%	?	2.7%	?
Nc1ccc2oc3ncccc3c(=O)c2c1	11.6%	-3.0%	24.7%	?	9.7%	-17.9%
COc1ccc(CCNC(=O)c2cccc3ccccc23)cc1OC	-2.8%	.	.	-0.7%	0.5%	0.0%
CCN(CC)c1ccc(N=Nc2nn(C)c(C)c2[N+](=O)[O-])cc1	1.41µM*	-19.8%	14.1µM*	5.8µM*	0.794µM*	1.69µM*
Cc1c(C(=O)NC2CCCCC2)oc2ccc(F)cc12	?	.	.	?	?	12µM*
CC1CCN(C(=O)C(=O)Nc2sc3c(c2C(N)=O)CC(C)(C)OC3)CC1	-7.6%	.	.	1.4%	-3.4%	0.7%
O=C(O)c1ccccc1NC(=S)NC(=O)c1cccc2ccccc12	-3.1%	0.3%	2.8%	-1.7%	-2.6%	-18.8%
Cc1ccc(C)c(-c2cc(C(=O)NNC(=S)NCC(C)C)c3ccccc3n2)c1	-4.5%	.	.	-2.7%	-2.8%	?
COc1ccc(C(=O)Nc2cccc(-c3ccc(N4CCOCC4)nn3)c2)cc1OC	2.82µM*	.	.	10.3%	?	0.757µM*
CCOC(=O)CC(NC(=O)c1cc2c(=O)n3cccc(C)c3nc2s1)c1ccc(OCC(C)C)c(OC)c1 (stereo not given)	.	.	8.9%	.	.	-7.8%
N#Cc1ccccc1NC(=O)COC(=O)c1ccc2c(c1)OCCO2	?	-3.2%	5.8%	5.9%	0.8%	19µM*
CCC(C)NC(=O)c1sc2nc3n(c(=O)c2c1C)CCC3 (stereo not given)	.	.	.	.	.	0.1%
CSc1ccccc1OCc1cc(C(=O)N[C@H]2CCCCNC2=O)no1	3.55µM*	.	.	?	2.82µM*	10.7µM*
c1ccc(CSc2nnc(-c3cccs3)o2)cc1	?	-3.0%	?	?	2.82µM*	12µM*
COc1ccc(/C=N/NC(=O)c2cccc([N+](=O)[O-])c2)cc1O	-3.6%	-3.9%	-0.3%	5.2%	-2.7%	21.3µM*
COc1ccc(C(=O)Nc2ccc(NC(=O)c3cccc(OC)c3)cn2)cc1	18.8%	.	.	13.3%	4.6%	0.5%
COc1ccc(OCc2cc(C(=O)NC3CCOC(C)(C)C3)no2)c2ccccc12 (stereo not given)	3.55µM*	.	.	?	2.82µM*	8.49µM*
C/C(=N\Nc1nc2ccccc2[nH]1)c1ccccn1	28.8%	.	.	2.51µM*	?	0.849µM*
SMILES	Rab9 promoter act	Luc counter	SMN2 splice up	ELG1 genotoxic	NPC1 promoter act	FLuc modulator
CCC(=O)Nc1cccc(C(=O)/C=C/c2ccccc2)c1	5.6%	-13.5%	-87.6%	?	-2.4%	10.7µM*
CCS(=O)(=O)c1ccc2oc(Nc3cc(Cl)ccc3OC)nc2c1	0.1%	.	.	9.5%	-2.4%	?
COc1cccc(NC(=O)CN(C)C(=O)c2cc(-c3ccc(C)o3)nc3ccccc23)c1	-0.3%	.	.	-4.9%	5.3%	10.7µM*
CCOc1ccc(CN2CCN(Cc3cc4c(cc3Cl)OCO4)CC2CCO)cc1 (stereo not given)	-10.0%	.	.	-4.1%	-3.1%	-15.1%
CCOC(=O)C(=O)N/N=C/c1ccc(F)cc1	-2.9%	.	.	-7.8%	2.7%	13.5µM*
O=c1c2sc3ccccc3c2n(Cc2ccccc2F)c(=O)n1-c1ccccc1Cl	.	.	10.7%	.	.	-0.4%
COc1ccc(-c2cc(C(=O)N3CCCCCC3)no2)cc1	0.447µM*	.	.	4.61µM*	0.398µM*	1.9µM*
CN(Cc1cn[nH]c1-c1cc2ccccc2o1)CC1CCOCC1	2.6%	.	.	-0.8%	-4.1%	4.1%
COc1cccc(C(=O)CSc2nnnn2C)c1	7.3%	14.1%	-0.7%	2.4%	2.1%	-10.3%
CCN(CC)c1ccc(/C=N/NC(=O)OC(C)(C)C)cc1	2.82µM*	.	.	?	?	10.7µM*
COc1ccc(C(=O)Nc2ccccn2)cc1	-4.1%	-0.1%	2.4%	-1.9%	-2.5%	2.2%
CCn1c(O)c(C=Nc2ccccc2)sc1=S	2.82µM*	.	.	?	?	9.53µM*
CC(C)C(Nc1ncnc2c1oc1ccccc12)C(=O)O (stereo not given)	0.6%	.	.	5.5%	-2.5%	-15.9%
Cc1cc(C2=NNC(=NCCc3ccccc3)SC2)c(C)n1CC1CCCO1 (stereo not given)	?	-9.2%	-37.1%	8.1%	29.7%	15.1µM*
Cc1ncoc1C(=O)Nc1ccccc1-c1ccccc1	-6.3%	2.2%	1.9%	1.8%	-3.5%	0.2%
Cc1ccc2nc(C)c(C(=O)N/N=C/c3ccc(C(=O)O)cc3)cc2c1	?	-0.8%	.	4.6%	-4.1%	5.36µM*
O=C(c1ccc(F)cc1)n1nc(-c2cccnc2)nc1NCc1ccccc1	.	.	13.0%	.	.	-3.2%
O=C(NC(=S)Nc1cccc(S(=O)(=O)NC2=NCCC2)c1)c1cc(-c2ccco2)nc2ccccc12	-27.5%	.	.	8.7%	-23.5%	19µM*
CN(C)/C=N/c1ncnc2c1cnn2-c1ccc(C(F)(F)F)cn1	?	-0.9%	14.1µM*	?	2.51µM*	10.7µM*
